These results are taken from the supplement of paper PMC13380429.

A number with no mark means an inactive call.

The first assay has as its system Vero E6 infected with SARS-CoV-2. Description: inhibition of SARS-CoV-2 cytopathic effect; higher = more antiviral protection, active = above 15. The settings on record: 8.33 nM; 48 h.
For the molecule `Cc1oc(=O)oc1CN1CCN(c2cc3c(cc2F)c(=O)c(C(=O)O)c2n3C(C)S2)CC1` (stereo not drawn) [prulifloxacin], the “inhibition of SARS-CoV-2 cytopathic effect” value (“inhibition” for short) was -0.69%. On the same count and under the same terms, in the case of `Cc1nc(C)c(C)nc1C` [chuanxiongzine] it was 0.85%. On the same count and under the same terms, in the case of `N#Cc1c(N)nc(SCC(N)=O)c(C#N)c1-c1ccc(OCC2CC2)cc1` it was 2.85%; in that of `O=C(O[C@H]1[C@H](OC(=O)c2cccnc2)[C@@H](OC(=O)c2cccnc2)[C@H](OC(=O)c2cccnc2)[C@@H](OC(=O)c2cccnc2)[C@H]1OC(=O)c1cccnc1)c1cccnc1` [inositol-hexanicotinate], 3.15%; in that of `CCOC(=O)[C@]12CC1/C(=N\O)c1ccccc1O2` (stereo partly drawn), -0.95%. Still for that read-out and setting: the figure for `OC[C@H]1O[C@@H](n2cnc3c(NC4CCCC4)ncnc32)[C@H](O)[C@@H]1O` [N6-cyclopentyladenosine] is 0.93%. As for `CN(C)CC[C@H](CSc1ccccc1)Nc1ccc(S(=O)(=O)NC(=O)c2ccc(N3CCN(Cc4ccccc4-c4ccc(Cl)cc4)CC3)cc2)cc1[N+](=O)[O-]`, the “inhibition” value was -0.39%. With `O=C(O)C1=C[C@@H](O)[C@@H](O)[C@H](O)C1` [shikimic-acid], the “inhibition” value is 1.14%. On the same count and under the same terms, in the case of `C[C@]12CC[C@@H]3c4ccc(OC(=O)c5ccccc5)cc4CC[C@H]3[C@@H]1CC[C@@H]2O` [estradiol-benzoate] it was -2.11%; in that of `CC[C@@]1(O)C(=O)OCc2c1cc1n(c2=O)Cc2c-1nc1cc(F)c(C)c3c1c2[C@@H](N)CC3` [exatecan-mesylate], -0.39%. For the molecule `Cc1cccc(C)c1NC(=O)[C@@H](C)N` [tocainide], the “inhibition” value was 0.17%. In the case of `Nc1ccn([C@@H]2O[C@@](CO)(CCl)[C@@H](O)[C@H]2F)c(=O)n1`, the “inhibition” value is 2.02%.

On to `CN(C)CCOC(=O)C(c1ccccc1)C1(O)CCCC1` (stereo not drawn) [cyclopentolate], for which the “inhibition” value is 1.59%.

Take `Cc1ccc(NCCCc2ccccc2)c(N)c1` [NFKB-activation-inhibitor-II]: the “inhibition” value is -0.96%.

The same assay, now with this note: 100 nM; 48 h.
On to `O=C1OC(CN2CCOCC2)CN1/N=C/c1ccc([N+](=O)[O-])o1` (stereo not drawn) [furaltadone], for which the “inhibition” value was -8.17%.

Take `CCN(CC)c1ccc(/C=N/NC(=O)c2ccc(O)cc2)cc1`: the “inhibition” value was 0.82%.

Take `Oc1cc(O)c2c(c1)O[C@H](c1ccc(O)c(O)c1)[C@@H](O)C2` [cianidanol]: the “inhibition” value was -1.15%.

On to `NS(=O)(=O)c1ccc2c(c1)C1C=CCC1C(c1ccc(Br)cc1)N2` (stereo not drawn), for which the “inhibition” value was -1.73%. Same read-out and setting: the figure for `c1nc(CC2CCNCC2)c[nH]1` [immepip] is -3.25%; for `CCN(Cc1ccncc1)C(=O)C(CO)c1ccccc1` (stereo not drawn) [tropicamide] it is 3.33%. The same measure, in the same setting: the figure for `O=C(/C=C\n1cnc(-c2cc(C(F)(F)F)cc(C(F)(F)F)c2)n1)NNc1cnccn1` [selinexor] is -7.87%. Same read-out and setting: the figure for `CON` [methoxyamine] is -0.44%; for `CC1C(=O)OC2C(O)C34C5CC(C(C)(C)C)C36C(OC(=O)C6O)OC4(C(=O)O5)C12O` (stereo not drawn) [ginkgolide-B] it is -1.98%; for `O=C(Nc1c(-c2cccs2)nc2ccccn12)c1ccc(Cl)cc1` it is -1.06%. Regarding `C[C@H](c1ccc(F)cc1CCCC(=O)O)N(c1cc(F)ccc1F)S(=O)(=O)c1ccc(Cl)cc1`, the “inhibition” value was -1.46%. On the same count and under the same terms, the figure for `C[C@]12CC[C@@H]3c4ccc(O)cc4CC[C@H]3[C@@H]1CC[C@@H]2OC(=O)CCC1CCCC1` [estradiol-cypionate] is -3.51%; for `CCOC(=O)c1c(C)[nH]c2ccc3c(c12)CN1CCc2cc(OC)ccc2C1O3` (stereo not drawn) it is 2.29%; for `CC(C)NCC(O)COc1ccc(COCCOC(C)C)cc1` (stereo not drawn) [bisoprolol] it is -2.42%. On the same count and under the same terms, the figure for `CNC(=O)c1c(-c2ccc(F)cc2)oc2cc(N(CCO)S(C)(=O)=O)c(C3CC3)cc12` [nesbuvir] is 0.33%. Still for that read-out and setting: the figure for `COc1ccc(/C=C/C(=O)Nc2ccccc2C(=O)O)cc1OC` [tranilast] is -1.22%; for `CC(=O)Oc1cc(C(F)(F)F)ccc1C(=O)O` [triflusal] it is -1.38%; for `CN(CCOc1ccc(C[C@H](Nc2ccccc2C(=O)c2ccccc2)C(=O)O)cc1)c1ccccn1` it is 0.52%. With `CCc1c(C(=O)NCCc2ccc(N3CCCCC3)cc2)[nH]c2ccc(Cl)cc12`, the “inhibition” value is 4.96%.
